Laboratory results reported in PubChem BioAssay AID651954 (NMMLSC, 2012).
The campaign covered roughly 1,500 compounds. About 160 (11%) were called active. Rule as the data show it: active = inhibition above about 60%; inactive = the rest. Not all results are given here.

assay: inhibitors of lytic granule exocytosis, confirmation, TALL-104 cells, flow cytometry, Cherry Pick01 (AID 651954); settings: LAMP-1 externalization, at 10 µM, stronger effect = higher value, stimulated with PMA plus thapsigargin;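 also: 0% = stimulated vehicle wells and 100% = unstimulated wells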

Row | Structure (SMILES) | inhibition
1 | COc1ccc(OC)c(NC(=O)CN(C)CCOc2ccc(Br)cc2)c1 | -14.9% (inactive)
2 | Cc1ccc(NC(=O)c2cc(-c3ccc(C)o3)nc3ccccc23)nc1 | -10.9% (inactive)
3 | Nc1c(C(=O)c2cccs2)sc2nsc(SCCN3CCCCC3)c12 | 22% (inactive)
4 | Oc1ccccc1-c1cc(-c2ccc(Cl)cc2)n[nH]1 | -11.6% (inactive)
5 | COc1cccc(CN(C)CC2CCCN(CCc3ccc(Cl)cc3)C2)c1OC (stereo unspecified) | -10.6% (inactive)
6 | O=C(Nc1ccccc1)c1cccnc1Nc1ccccc1 | -4% (inactive)
7 | CN1CCN(C2Cc3ccc(Cl)cc3Sc3ccc(F)cc32)CC1 (stereo unspecified) | 15% (inactive)
8 | COc1cccc(CNc2nc(C(F)(F)F)nc3ccccc23)c1 | -14.3% (inactive)
9 | COc1ccc(-c2csc(Nc3ccc(O)cc3)n2)cc1 | -6.12% (inactive)
10 | COc1ccccc1CN1CCN(C(c2ccccc2)c2ccccc2)CC1 | -12.1% (inactive)
11 | CCOc1ccc(Cl)cc1-c1cc(C(=O)NCc2cccs2)[nH]n1 | 66.4% (active)
12 | Cc1cccc(-c2nc3ccc(C(=O)NCCN4CCN(C)CC4)cc3nc2-c2cccc(C)c2)c1 | 2.79% (inactive)
13 | CCCCc1ccc(NC(=S)NCCCN2CCOCC2)cc1 | -11.7% (inactive)
14 | CCCC(C(=O)n1nc(C)cc1C)C(NS(=O)(=O)c1ccc(C)cc1)c1ccccc1 (stereo unspecified) | 1.32% (inactive)
15 | COc1ccc(CC(N)c2csc(NC(=O)Nc3ccc(C(C)C)cc3)n2)cc1 (stereo unspecified) | 11.2% (inactive)
16 | COc1ccc(C2CC(c3cccs3)=NN2c2nc(C)c(C(C)=O)s2)cc1OC (stereo unspecified) | 73.4% (active)
17 | CC(C)c1ccccc1OCC(O)CN(CC(O)COc1cccc2ccccc12)C(C)C (stereo unspecified) | 87.3% (active)
18 | COc1ccccc1N1CCN(c2ncnc3sc(C)c(-c4ccccc4)c23)CC1 | -3.66% (inactive)
19 | COc1ccc(CCNC(=O)C2CC3Cn4c(nc5cc(C)c(C)cc54)C3N2C)cc1 (stereo unspecified) | -13.9% (inactive)
20 | COc1ccc(CCNCc2c(-c3ccccc3)n(C)c3ccccc23)cc1 | 6.74% (inactive)
21 | Cc1oc(-c2ccccc2Cl)[n+]([O-])c1C | -3.08% (inactive)
22 | COc1ccc(-c2cn[nH]c2-c2ccc(OC)cc2)cc1 | 2.16% (inactive)

Row | Structure (SMILES) | inhibition
23 | Cc1nc(-c2ccc(Cl)cc2)sc1C1(C)CC(c2ccc(Br)cc2)=NO1 (stereo unspecified) | -3.75% (inactive)
24 | COc1cccc(NC(=O)C2C(c3ccccc3)C2(Cl)Cl)c1 (stereo unspecified) | 0.14% (inactive)
25 | OCCNc1nc(Nc2ccc(Cl)c(Cl)c2)nc2ccccc12 | -11.3% (inactive)
26 | CCOC(=O)C1(CCOc2ccccc2)CCN(Cc2cc(OC)c(O)cc2Cl)CC1 | -6.73% (inactive)
27 | COc1ccc2sc(-c3ccc(N(C)C)cc3)c(-c3ccc4cc[nH]c4c3)c2c1 | -13.7% (inactive)
28 | Cc1cccc2sc(N(CCCN(C)C)C(=O)CCS(=O)(=O)c3ccccc3)nc12 | 7.86% (inactive)
29 | CS(=O)(=O)N(CC(O)Cn1c2ccccc2c2ccccc21)c1cccc2ccccc12 (stereo unspecified) | 5.69% (inactive)
30 | COc1ccc(Oc2cn[nH]c2-c2ccc(OC)cc2O)cc1 | -11.7% (inactive)
31 | Brc1ccccc1C1Nc2cccc3cccc(c23)N1 | 106% (active)
32 | O=C(COc1ccc(Cl)cc1)N1CCN(c2cccc(C(F)(F)F)c2)CC1 | 5.85% (inactive)
33 | CC(C)Cn1cnc2c(SCc3ccc(Cl)cc3)nc(N)nc21 | -12.1% (inactive)
34 | CC(CC(=O)Nc1cc(C(F)(F)F)ccc1Cl)c1ccccc1 (stereo unspecified) | 0.82% (inactive)
35 | O=S(=O)(c1ccccc1)N(Cc1cccc(F)c1)c1ccccc1 | -7.22% (inactive)
36 | CCOC(=O)C1(C)CCCN(C(=O)c2ccc(F)c(Cl)c2)C1 (stereo unspecified) | -12.7% (inactive)
37 | CCN1C(=O)[C@H]2[C@@H](c3ccc(-c4ccc(F)cc4)cc3)N[C@@](Cc3ccccc3)(C(=O)OC)[C@H]2C1=O | -2.41% (inactive)
38 | COc1ccc(-c2oc3ncnc(NCCCO)c3c2-c2ccc(OC)cc2)cc1 | -0.03% (inactive)
39 | CCCCC[C@H](C)N1C[C@@H](COCc2ccccc2)Oc2cc(N3CC[C@@H](N(C)C)C3)ccc2S1(=O)=O | 16.6% (inactive)
40 | Cc1cccc(N2CCC(NCc3c(C(=O)N4CCCCC4)nc4c(C)cccn34)CC2)c1 | -4.45% (inactive)
41 | COc1cccc(CN(C)CC(O)COC(c2ccccc2)c2ccccc2C)c1 (stereo unspecified) | -4.22% (inactive)
42 | O=C(NC(=O)c1ccccc1N1CCCCC1)Nc1ccc(Br)cc1 | -13.3% (inactive)
43 | COc1cccc(CNc2nc(NCc3ccccc3OC)nc3ccsc23)c1 | 35.8% (inactive)
44 | CC(=O)C[C@@H](O)CC(=O)[C@H]1OC(=O)CCCCCCc2ccccc21 | -13.1% (inactive)

Row | Structure (SMILES) | inhibition
45 | CC1CCN(c2ccc([N+](=O)[O-])cc2C(N)=O)CC1 | -4.56% (inactive)
46 | COc1ccc(-c2cc(C(=O)N(C)Cc3ccccc3)c3ccccc3n2)cc1 | -6.15% (inactive)
47 | CCOC(=O)C1(CCOc2ccccc2)CCN(Cc2ccc(C#CCCO)cc2)CC1 | -4.45% (inactive)
48 | O=C(NCc1ccccc1)C(c1ccccc1)N(C(=O)c1csnn1)c1ccc(F)cc1 (stereo unspecified) | -12.2% (inactive)
49 | COc1ccccc1C1=Nc2cccc3cccc(c23)N1 | -15.4% (inactive)
50 | CCCC(=O)Nc1nc2ccc(NC(=O)c3c(F)c(F)c(OC)c(F)c3F)cc2s1 | -1.52% (inactive)
51 | CC(=O)Nc1ccc(-c2csc(NC(=O)Nc3ccccc3)n2)cc1 | 55.2% (inactive)
52 | COc1ccc(-c2cc(NC=O)c3ncc(-c4ccccc4)n3c2)cc1OC | 80.3% (active)
53 | C=CCn1c(SCc2csc(C)n2)nc2scc(-c3ccc(C)o3)c2c1=O | -12.8% (inactive)
54 | COC(=O)[C@H](Cc1ccccc1)NC(=O)[C@@H]1C[C@H]1[C@@H](NC(=O)OCc1ccccc1)c1ccccc1 | 48% (inactive)
55 | Cc1ccccc1CN1C[C@@H]2C[C@@H](c3cn(C)nc3-c3ccccc3)N3CCC[C@@]23C1=O | -13.4% (inactive)
56 | CS(=O)(=O)N(Cc1ccc(Cl)cc1)c1ccc(C(=O)NCCSCc2ccco2)cc1 | 17.9% (inactive)
57 | CN(c1ccccc1)S(=O)(=O)c1ccc(C(=O)NCCc2ccccc2)cc1 | -3.54% (inactive)
58 | Cn1sc(=O)c2cc(S(=O)(=O)NC3CC3)ccc21 | 79.8% (active)
59 | CCc1ccc(-c2cc3c(=O)n(CC(=O)NCCCN4CCN(Cc5ccccc5)CC4)nc(C)n3n2)cc1 | 34.9% (inactive)
60 | Cc1ccc(-c2ccnc3nc(Sc4ncc(C(F)(F)F)cc4Cl)nn23)cc1 | -4.56% (inactive)
61 | Cc1cccc(N(CC(=O)Nc2ccc(-c3nc4ccc(C)cc4s3)cc2)S(C)(=O)=O)c1 | 29% (inactive)
62 | O=S(=O)(Nc1ccc(O)c2ccccc12)c1ccc(OC(F)(F)F)cc1 | -11.4% (inactive)
63 | O=C(Nc1ccc(Cl)cc1)Nc1nnc(/C=C/c2ccccc2)s1 | -2.86% (inactive)
64 | COc1cccc(COc2ccc(N(C)S(=O)(=O)c3ccccc3)cc2)c1 | -7.06% (inactive)
65 | CN(C)CCNC(=O)c1ccc(-c2cn3c(-c4ccc(Oc5ccccc5)cc4)cnc3cn2)cc1 | 87.2% (active)
66 | Cc1cnc(C(=O)OCc2c(C)cc(C(C)(C)C)cc2C)cn1 | -3.52% (inactive)
